Bioassay records deposited in PubChem BioAssay by Broad Institute.
Tgondii IFNg – inhibitors of Toxoplasma gondii growth with IFN-gamma. AID 1259416. activity change, negative = inhibition, % (test concentration not listed). 69,000 compounds, 3.8% hits. Toxoplasma gondii growth in IFN-gamma-treated host cells; hits give low values; in the data active means activity change below about -70%, passing the limit was not always enough;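 further: host cells are HeLa cells infected with Toxoplasma gondii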
An asterisk follows results filed as active; i = inactive. The entries come from a sample that favours hits as a whole.

SMILES	Tgondii IFNg
Cc1ccccc1NC(=O)N1CC[C@H]2[C@H](CC1)S(=O)(=O)CCN2C	6
CN(C)CC/C=C1/c2ccccc2COc2ccccc21	16
CCOc1ccc(Nc2nc3ccccc3c(=O)s2)cc1	-3
CC(C)c1ccc(S(=O)(=O)N2CCC(C(=O)NCCc3csc(-c4ccccc4)n3)CC2)cc1	-49
Cn1c(=O)oc2cc(NC(=O)CN3CCC(c4noc5cc(F)ccc45)CC3)ccc21	83
COC(=O)c1ccccc1NC(=O)c1c(O)c2cccnc2n(-c2ccc(F)cc2)c1=O	57
Cc1ccc(Cl)cc1NC(=O)Cn1ncc2c(N3CCN(c4ccccc4)CC3)ncnc21	31
COc1ccccc1-c1ccc2c(c1)[C@@H]1[C@@H](CCN1C(=O)C1CCC1)[C@H](CO)N2	-72*
COc1ccccc1NC(=O)N1C[C@@H]2N[C@H](C1)C2c1ccc(-c2cccc(C#N)c2)cc1 (some centres undefined)	-33
O=C(c1ccn[nH]1)N1CCC2(CC(=O)N(c3ccc(F)cc3)C2)C1 (centres undefined)	-92*
CCN1C(=O)CCc2cc(NS(=O)(=O)c3ccc(Cl)c(Cl)c3)ccc21	-100*
O=C(Nc1ccccc1OCCCc1ccccc1)c1ccccn1	5
CCn1cc(-c2c(-c3ccccc3)ncn2CCN2CCCCC2CO)cn1 (centres undefined)	-3
Cc1noc(C)c1NC(=O)Nc1cccc(S(N)(=O)=O)c1	-41
CC1=C(C(=O)NCCCN2CCCCC2)C2(CCCCCC2)OC1=O	124
CC(C)(C)c1ccc(C(=O)CCCN2CCC(OC(c3ccccc3)c3ccccc3)CC2)cc1	-86*
CN(Cc1ccccc1)C1CCN(C(=O)c2cccnc2)C(C(=O)O)C1 (centres undefined)	3
CN1CCN2c3ccccc3Cc3ccccc3C2C1 (centres undefined)	-1
CSc1nccc(-c2ccc(S(C)(=O)=O)cc2)n1	-4
O=c1c2ccccc2ncn1CCc1n[nH]c(CCc2ccccc2)n1	9
O=C1CCCc2c1[nH]c1ccc(-c3ccccc3CO)cc21	-75*
CSc1cccc(NC(=S)NCc2ccc(F)cc2)c1	61
Cc1ccc(NC(=O)c2ccoc2)cc1NCC#N	45
CC(=O)NCCc1csc(C2CCCN(C(=O)/C=C/c3ccccc3Cl)C2)n1 (centres undefined)	-6
Cc1ccc(C(=O)NC2CCCCC2)cc1C	62
SMILES	Tgondii IFNg
CC[C@H](C(=O)N1CCCC[C@H]1C(=O)O[C@H](CCc1ccc(OC)c(OC)c1)c1cccc(OCC(=O)NCCNC(=O)COc2cccc([C@@H](CCc3ccc(OC)c(OC)c3)OC(=O)[C@@H]3CCCCN3C(=O)[C@@H](CC)c3cc(OC)c(OC)c(OC)c3)c2)c1)c1cc(OC)c(OC)c(OC)c1	-72*
COc1ccc(-n2cccn2)c(CN2CCCN(C)C3(CCN(C)CC3)C2)c1	-22
COc1ccc2c(c1)CC(C(=O)NCCc1cnccn1)CO2 (centres undefined)	-1
O=C(c1cccc2c1NCCC2)N1CC[C@@H](c2ccc3c(c2)OCO3)[C@H](O)C1	19
CNCc1ccccc1	9
NC(=O)Nc1cc(-c2cccc(F)c2)sc1C(=O)N[C@H]1CCCNC1	-84*
COc1cccc(-c2nc3c(s2)CN(S(=O)(=O)c2ccc(OC)c(OC)c2)CC3)c1	-20
CCN(CCn1cccn1)C(=O)c1[nH]c2ccc(C)cc2c1C	-4
CC(C)(C)c1ccc(-c2noc(CCOc3ccc(F)cc3)n2)cc1	34
Cc1ccc2[nH]c3c(c2c1)CN(C)CC3	12
Cc1ccc(C)c(-c2nc(CSc3nc4c(=O)[nH]cnc4n3-c3ccccc3)c(C)o2)c1	-80*
Cc1ccc(N=Cc2c(C)[nH]n(-c3ccccc3)c2=S)c(Br)c1	34
CC1=C(C(=O)Nc2cc(C)cc(C)c2)C2(CCN(C(C)C)CC2)OC1=O	48
COc1ccc(OC)c(C2CCCN2C(=O)c2cc(C(C)(C)C)n3ncnc3n2)c1 (centres undefined)	-9
COc1cc(/C=C/c2nc3ccccc3c(=O)n2C)ccc1O	9
CCOc1ccc(C(C)N(C)C(=O)Cc2nc3nc(C)c(C)c(=O)n3[nH]2)cc1 (centres undefined)	-21
COc1cc(C(=O)NCCCn2ccnc2C)nc(OC)n1	-11
COc1ccc(C(=O)N2c3cc4c(cc3C(C)=CC2(C)C)OCO4)cc1	-18
CCOc1ccccc1-c1nc(CN2CCNC(=O)C2c2cccc(F)c2)c(C)o1 (centres undefined)	26
COc1ccc(S(=O)(=O)NCCc2csc(-c3ccc(F)cc3)n2)cc1C	-6
O=C(Cn1ncc2c(N3CCN(c4ccccn4)CC3)ncnc21)NCc1ccccc1Cl	-92*
C[C@]12CCC3c4ccc(O)cc4CCC3C1CC[C@@H]2O (some centres undefined)	-74*
c1ccc2c(c1)CC(Nc1nc(C3CCCC3)nc3c1CNC3)CO2 (centres undefined)	2
CCOC(=O)c1csc(-c2snnc2C)n1	-16
Cc1ccc(-n2[nH]c(C)c(CC(=O)O)c2=O)cc1	78
CC(C)Oc1ccc(C(=O)NCCc2csc(-c3cccc(F)c3)n2)cc1	36
